# Results from article PMC7862700, “An all-to-all approach to the identification of sequence-specific readers for epigenetic DNA modifications on cytosine”.
# Assays:
# Experiment in all cases: DAPPL (digital affinity profiling via proximity ligation, sequencing); 10 mM Tris-HCl pH 7.5, 50 mM NaCl, 1 mM DTT, 4% glycerol, room temperature, 30 min; GST-TFs on glutathione beads, 16-mer random dsDNA library, 0.1% formaldehyde crosslink after washing; high values mean tight binding
# [1] = molecular target: T1, FLI1 (Homo sapiens, UniProt Q01543 1-452); details: protein: recombinant; tags: N-terminal GST; dsDNA, one strand shown
# T1 sequence: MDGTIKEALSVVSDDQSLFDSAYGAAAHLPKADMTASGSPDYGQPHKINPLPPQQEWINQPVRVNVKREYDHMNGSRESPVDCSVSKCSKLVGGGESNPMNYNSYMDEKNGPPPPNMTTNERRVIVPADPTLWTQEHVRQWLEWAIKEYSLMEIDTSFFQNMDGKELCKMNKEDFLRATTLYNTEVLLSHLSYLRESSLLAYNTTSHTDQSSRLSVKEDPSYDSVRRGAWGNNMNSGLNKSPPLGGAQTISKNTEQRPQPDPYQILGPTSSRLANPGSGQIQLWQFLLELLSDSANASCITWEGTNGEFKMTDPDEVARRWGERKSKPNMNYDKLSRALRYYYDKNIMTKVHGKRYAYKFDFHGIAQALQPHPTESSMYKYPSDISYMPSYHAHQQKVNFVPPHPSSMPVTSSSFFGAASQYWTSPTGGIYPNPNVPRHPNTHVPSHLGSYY
# How it was run: (§1)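 After expression in yeast as GST fusions, human transcription factors were bound to glutathione beads, DNA-barcoded and mixed with a tag-only sample. The pools were incubated with 200 nmole of a 16-mer random double-stranded DNA library in Tris/NaCl/DTT/glycerol buffer (30 min, room temperature), washed and crosslinked with 0.1% formaldehyde. Proximity ligation with BsaI/T4 ligase ran for 1 h at 37 °C, before PCR amplification and sequencing on an Illumina NextSeq500. Binding signal is a hexamer's read frequency for a factor divided by its frequency for the tag-only sample.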
# [2] = molecular target: T2, ELK1 (Homo sapiens, UniProt P19419 1-428); details: protein: recombinant; tags: N-terminal GST; dsDNA, one strand shown
# T2 sequence: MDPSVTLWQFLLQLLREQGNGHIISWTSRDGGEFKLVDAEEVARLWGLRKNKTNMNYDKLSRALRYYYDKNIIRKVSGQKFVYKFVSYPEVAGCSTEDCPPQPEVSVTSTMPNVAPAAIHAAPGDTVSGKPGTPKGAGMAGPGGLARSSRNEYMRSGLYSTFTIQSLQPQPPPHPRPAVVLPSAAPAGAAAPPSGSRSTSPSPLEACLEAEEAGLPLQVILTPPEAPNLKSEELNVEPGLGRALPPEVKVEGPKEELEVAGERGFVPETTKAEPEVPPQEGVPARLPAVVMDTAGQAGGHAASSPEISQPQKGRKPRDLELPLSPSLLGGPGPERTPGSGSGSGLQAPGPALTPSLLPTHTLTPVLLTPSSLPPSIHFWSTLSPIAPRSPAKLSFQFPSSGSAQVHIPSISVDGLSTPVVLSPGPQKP
# How it was run: as §1
# [3] = molecular target: T3, GABPA (Homo sapiens, UniProt Q06546 1-454); details: protein: recombinant; tags: N-terminal GST; dsDNA, one strand shown
# T3 sequence: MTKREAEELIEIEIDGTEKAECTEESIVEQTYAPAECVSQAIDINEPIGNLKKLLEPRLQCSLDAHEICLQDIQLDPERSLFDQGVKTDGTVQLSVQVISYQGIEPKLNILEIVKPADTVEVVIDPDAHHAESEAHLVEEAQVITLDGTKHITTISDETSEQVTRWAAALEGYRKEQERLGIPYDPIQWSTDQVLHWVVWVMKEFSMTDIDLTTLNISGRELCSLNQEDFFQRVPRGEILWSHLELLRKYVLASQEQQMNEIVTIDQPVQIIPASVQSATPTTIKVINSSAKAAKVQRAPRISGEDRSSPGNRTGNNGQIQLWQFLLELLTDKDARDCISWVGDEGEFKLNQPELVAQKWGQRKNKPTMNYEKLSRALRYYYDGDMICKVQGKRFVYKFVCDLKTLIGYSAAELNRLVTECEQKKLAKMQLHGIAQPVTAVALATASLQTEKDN
# How it was run: as §1
# [4] = molecular target: T4, ERG (Homo sapiens, UniProt P11308 1-479); details: protein: recombinant; tags: N-terminal GST; dsDNA, one strand shown
# T4 sequence: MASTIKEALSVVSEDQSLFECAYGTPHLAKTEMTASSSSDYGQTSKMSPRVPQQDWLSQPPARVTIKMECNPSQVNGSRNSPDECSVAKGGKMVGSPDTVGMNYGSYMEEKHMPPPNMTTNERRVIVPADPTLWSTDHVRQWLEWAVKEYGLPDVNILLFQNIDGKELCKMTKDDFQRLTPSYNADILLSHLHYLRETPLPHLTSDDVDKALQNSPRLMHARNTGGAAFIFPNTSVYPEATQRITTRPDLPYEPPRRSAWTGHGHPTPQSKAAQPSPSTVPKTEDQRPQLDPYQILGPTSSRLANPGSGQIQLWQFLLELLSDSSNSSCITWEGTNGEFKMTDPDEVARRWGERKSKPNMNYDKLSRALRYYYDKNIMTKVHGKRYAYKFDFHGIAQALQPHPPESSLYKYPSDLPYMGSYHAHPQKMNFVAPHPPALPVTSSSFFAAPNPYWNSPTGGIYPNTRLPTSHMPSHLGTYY
# How it was run: as §1
# [5] = molecular target: ELF1 (Homo sapiens, UniProt P32519 1-619); details: protein: recombinant; tags: N-terminal GST; dsDNA, one strand shown
# How it was run: as §1
# [6] = molecular target: T5, EHF (Homo sapiens, UniProt Q9NZC4 1-300); details: protein: recombinant; tags: N-terminal GST; dsDNA, one strand shown
# T5 sequence: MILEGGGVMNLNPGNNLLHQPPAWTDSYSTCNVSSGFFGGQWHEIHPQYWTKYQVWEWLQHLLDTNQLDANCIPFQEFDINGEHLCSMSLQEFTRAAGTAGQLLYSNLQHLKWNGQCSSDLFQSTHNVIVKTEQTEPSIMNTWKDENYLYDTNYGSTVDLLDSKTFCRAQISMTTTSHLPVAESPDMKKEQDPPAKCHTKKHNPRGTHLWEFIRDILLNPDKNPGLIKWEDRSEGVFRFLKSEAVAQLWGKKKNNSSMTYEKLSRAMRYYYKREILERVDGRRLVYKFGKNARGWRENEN
# How it was run: as §1
# [7] = molecular target: SPI1 (Homo sapiens, UniProt P17947 1-270); details: protein: recombinant; tags: N-terminal GST; dsDNA, one strand shown
# How it was run: as §1
# [8] = molecular target: SPIB (Homo sapiens, UniProt Q01892 1-262); details: protein: recombinant; tags: N-terminal GST; dsDNA, one strand shown
# How it was run: as §1
# [9] = molecular target: T6, ELK3 (Homo sapiens, UniProt P41970 1-407); details: protein: recombinant; tags: N-terminal GST; dsDNA, one strand shown
# T6 sequence: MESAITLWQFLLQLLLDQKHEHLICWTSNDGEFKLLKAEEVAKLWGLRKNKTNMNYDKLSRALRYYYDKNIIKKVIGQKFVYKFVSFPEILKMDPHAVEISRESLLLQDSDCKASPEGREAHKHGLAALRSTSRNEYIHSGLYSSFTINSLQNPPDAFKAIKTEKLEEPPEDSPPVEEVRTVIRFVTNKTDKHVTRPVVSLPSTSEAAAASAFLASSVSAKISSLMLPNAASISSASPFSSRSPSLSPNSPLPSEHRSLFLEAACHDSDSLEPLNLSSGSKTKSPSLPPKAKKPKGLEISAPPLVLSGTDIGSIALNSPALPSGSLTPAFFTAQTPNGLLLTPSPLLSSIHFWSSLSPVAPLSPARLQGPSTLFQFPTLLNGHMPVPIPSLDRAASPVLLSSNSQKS
# How it was run: as §1
# [10] = molecular target: T7, FEV (Homo sapiens, UniProt Q99581 1-238); details: protein: recombinant; tags: N-terminal GST; dsDNA, one strand shown
# T7 sequence: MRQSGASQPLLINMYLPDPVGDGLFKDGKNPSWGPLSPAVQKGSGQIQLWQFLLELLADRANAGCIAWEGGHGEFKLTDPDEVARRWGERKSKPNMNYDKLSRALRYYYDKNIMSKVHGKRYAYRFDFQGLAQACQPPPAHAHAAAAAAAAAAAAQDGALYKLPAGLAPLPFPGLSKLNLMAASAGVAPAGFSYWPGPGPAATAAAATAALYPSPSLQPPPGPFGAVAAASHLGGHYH
# How it was run: as §1
# [11] = molecular target: ETV5 (Homo sapiens, UniProt P41161 1-510); details: protein: recombinant; tags: N-terminal GST; dsDNA, one strand shown
# How it was run: as §1
# [12] = molecular target: HSF1 (Homo sapiens, UniProt Q00613 1-529); details: protein: recombinant; tags: N-terminal GST; chain copies: 3; dsDNA, one strand shown
# How it was run: as §1
# [13] = molecular target: T8, SPIC (Homo sapiens, UniProt Q8N5J4 1-248); details: protein: recombinant; tags: N-terminal GST; dsDNA, one strand shown
# T8 sequence: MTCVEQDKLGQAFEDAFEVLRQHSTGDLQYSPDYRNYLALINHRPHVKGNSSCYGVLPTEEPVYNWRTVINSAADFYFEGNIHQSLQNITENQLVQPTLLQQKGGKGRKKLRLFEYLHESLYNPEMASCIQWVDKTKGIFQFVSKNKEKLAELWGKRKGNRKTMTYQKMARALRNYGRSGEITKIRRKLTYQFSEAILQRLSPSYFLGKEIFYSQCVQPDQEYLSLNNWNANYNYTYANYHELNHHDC
# How it was run: as §1
# [14] = molecular target: ELF4 (Homo sapiens, UniProt Q99607 1-663); details: protein: recombinant; tags: N-terminal GST; dsDNA, one strand shown
# How it was run: as §1
# [15] = molecular target: T9, ELK4 (Homo sapiens, UniProt P28324-2 1-405); details: protein: recombinant; tags: N-terminal GST; dsDNA, one strand shown
# T9 sequence: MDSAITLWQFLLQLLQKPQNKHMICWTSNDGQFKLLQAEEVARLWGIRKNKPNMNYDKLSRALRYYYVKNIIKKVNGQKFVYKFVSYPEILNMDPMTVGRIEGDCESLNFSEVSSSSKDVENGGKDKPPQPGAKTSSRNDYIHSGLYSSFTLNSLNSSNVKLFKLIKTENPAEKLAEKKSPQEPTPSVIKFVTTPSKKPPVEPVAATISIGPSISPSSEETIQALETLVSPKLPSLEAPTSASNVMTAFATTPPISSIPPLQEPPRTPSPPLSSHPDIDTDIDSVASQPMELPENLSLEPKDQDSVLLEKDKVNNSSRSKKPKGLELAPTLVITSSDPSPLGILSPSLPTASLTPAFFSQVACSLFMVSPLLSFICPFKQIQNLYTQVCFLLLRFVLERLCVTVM
# How it was run: as §1
# [16] = molecular target: T10, ETV2 (Homo sapiens, UniProt O00321 1-342); details: protein: recombinant; tags: N-terminal GST; dsDNA, one strand shown
# T10 sequence: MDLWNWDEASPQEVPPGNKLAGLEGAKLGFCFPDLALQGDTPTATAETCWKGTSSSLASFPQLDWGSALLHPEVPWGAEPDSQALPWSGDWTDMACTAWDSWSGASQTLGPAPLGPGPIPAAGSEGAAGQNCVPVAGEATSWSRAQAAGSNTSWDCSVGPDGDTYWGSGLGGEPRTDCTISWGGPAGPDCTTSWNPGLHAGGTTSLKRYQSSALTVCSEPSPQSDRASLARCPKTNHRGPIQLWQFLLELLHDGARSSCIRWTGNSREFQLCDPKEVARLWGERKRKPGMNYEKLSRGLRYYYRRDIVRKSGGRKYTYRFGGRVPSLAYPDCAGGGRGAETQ
# How it was run: as §1
# [17] = molecular target: T11, ELF3 (Homo sapiens, UniProt P78545 1-371); details: protein: recombinant; tags: N-terminal GST; dsDNA, one strand shown
# T11 sequence: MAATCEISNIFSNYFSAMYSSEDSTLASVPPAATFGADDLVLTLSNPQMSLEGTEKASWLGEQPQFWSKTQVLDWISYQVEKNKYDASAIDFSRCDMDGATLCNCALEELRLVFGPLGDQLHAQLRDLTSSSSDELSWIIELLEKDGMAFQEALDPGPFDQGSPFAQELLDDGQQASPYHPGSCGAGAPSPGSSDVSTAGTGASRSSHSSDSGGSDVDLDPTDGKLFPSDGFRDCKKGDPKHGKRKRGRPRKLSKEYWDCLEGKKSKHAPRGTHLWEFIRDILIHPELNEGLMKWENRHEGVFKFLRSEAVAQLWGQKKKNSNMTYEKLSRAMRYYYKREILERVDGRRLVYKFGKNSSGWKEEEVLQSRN
# How it was run: as §1
# [18] = molecular target: CRX (Homo sapiens, UniProt O43186 1-299); details: protein: recombinant; tags: N-terminal GST; dsDNA, one strand shown
# How it was run: as §1
# [19] = molecular target: ETV1 (Homo sapiens, UniProt P50549 1-477); details: protein: recombinant; tags: N-terminal GST; dsDNA, one strand shown
# How it was run: as §1
# Sequence of ETV1 (P50549 whole entry): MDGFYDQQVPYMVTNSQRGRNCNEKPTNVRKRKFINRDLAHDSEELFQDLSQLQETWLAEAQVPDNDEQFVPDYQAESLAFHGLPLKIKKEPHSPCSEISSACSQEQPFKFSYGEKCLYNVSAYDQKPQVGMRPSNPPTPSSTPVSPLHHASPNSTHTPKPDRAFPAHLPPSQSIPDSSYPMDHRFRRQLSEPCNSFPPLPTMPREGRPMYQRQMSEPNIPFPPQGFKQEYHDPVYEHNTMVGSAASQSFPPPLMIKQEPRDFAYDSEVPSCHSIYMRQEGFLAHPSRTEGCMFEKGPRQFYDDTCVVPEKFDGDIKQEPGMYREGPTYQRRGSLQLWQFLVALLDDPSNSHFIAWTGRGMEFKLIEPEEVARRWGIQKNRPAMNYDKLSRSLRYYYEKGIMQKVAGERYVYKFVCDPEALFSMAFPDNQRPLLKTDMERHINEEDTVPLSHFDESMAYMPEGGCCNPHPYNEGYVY
# Sequence of ELF4 (Q99607 whole entry): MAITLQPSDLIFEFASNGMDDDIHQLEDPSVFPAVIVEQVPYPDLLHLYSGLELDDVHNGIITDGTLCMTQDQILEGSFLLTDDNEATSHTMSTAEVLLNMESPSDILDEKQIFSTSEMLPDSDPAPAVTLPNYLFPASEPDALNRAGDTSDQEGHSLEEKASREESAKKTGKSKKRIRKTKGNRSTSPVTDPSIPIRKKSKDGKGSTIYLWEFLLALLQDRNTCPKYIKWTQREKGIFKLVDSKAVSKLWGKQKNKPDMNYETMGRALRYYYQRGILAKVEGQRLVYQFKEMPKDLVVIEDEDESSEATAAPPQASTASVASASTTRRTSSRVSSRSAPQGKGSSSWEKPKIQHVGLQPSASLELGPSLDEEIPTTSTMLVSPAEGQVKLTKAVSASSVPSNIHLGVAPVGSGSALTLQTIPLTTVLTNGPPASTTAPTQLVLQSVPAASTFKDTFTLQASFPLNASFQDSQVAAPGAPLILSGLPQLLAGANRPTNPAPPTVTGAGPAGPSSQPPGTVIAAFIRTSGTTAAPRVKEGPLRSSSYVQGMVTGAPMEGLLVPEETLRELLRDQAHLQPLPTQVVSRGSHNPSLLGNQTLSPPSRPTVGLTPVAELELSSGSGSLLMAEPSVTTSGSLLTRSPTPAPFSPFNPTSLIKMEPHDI
# Sequence of ELF1 (P32519 whole entry): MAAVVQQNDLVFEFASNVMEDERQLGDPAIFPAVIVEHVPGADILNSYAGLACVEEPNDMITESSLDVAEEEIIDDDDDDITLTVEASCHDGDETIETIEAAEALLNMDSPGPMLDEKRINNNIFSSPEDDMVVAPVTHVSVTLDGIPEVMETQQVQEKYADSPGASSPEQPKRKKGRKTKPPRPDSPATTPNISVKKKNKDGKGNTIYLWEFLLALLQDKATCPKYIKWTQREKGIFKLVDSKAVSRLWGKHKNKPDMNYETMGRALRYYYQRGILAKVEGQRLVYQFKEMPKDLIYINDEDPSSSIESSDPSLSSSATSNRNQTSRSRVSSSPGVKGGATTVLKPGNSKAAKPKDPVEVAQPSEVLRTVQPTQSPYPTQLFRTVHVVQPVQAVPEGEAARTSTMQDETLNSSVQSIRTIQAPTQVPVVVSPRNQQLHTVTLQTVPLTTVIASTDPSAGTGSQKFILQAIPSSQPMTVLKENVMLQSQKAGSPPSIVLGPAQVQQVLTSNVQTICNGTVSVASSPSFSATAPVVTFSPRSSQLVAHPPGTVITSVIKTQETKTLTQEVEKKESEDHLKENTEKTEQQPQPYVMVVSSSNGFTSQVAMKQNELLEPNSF
# Sequence of CRX (O43186 whole entry): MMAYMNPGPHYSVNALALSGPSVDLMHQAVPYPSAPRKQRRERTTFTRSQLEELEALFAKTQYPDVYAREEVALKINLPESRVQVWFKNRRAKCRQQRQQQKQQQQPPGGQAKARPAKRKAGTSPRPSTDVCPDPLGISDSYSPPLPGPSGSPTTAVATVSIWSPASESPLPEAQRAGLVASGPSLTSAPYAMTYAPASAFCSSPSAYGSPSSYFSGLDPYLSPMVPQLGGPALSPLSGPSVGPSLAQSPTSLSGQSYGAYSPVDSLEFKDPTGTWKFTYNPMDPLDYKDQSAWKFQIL
# Sequence of HSF1 (Q00613 whole entry): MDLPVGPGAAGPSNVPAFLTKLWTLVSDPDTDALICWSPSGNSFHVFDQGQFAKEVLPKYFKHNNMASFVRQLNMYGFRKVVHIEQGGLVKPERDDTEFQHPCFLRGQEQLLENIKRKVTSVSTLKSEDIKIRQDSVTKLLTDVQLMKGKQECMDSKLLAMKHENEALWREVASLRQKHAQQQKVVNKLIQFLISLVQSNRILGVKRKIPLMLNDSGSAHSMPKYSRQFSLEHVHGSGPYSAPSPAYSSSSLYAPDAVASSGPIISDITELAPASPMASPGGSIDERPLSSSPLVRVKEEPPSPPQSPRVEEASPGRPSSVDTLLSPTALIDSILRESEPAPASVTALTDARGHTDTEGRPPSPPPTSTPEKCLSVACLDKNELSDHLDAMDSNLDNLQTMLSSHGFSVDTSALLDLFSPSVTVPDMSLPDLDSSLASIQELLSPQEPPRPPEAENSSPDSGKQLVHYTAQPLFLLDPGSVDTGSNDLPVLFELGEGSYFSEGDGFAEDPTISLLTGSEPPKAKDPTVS
# Sequence of SPIB (Q01892 whole entry): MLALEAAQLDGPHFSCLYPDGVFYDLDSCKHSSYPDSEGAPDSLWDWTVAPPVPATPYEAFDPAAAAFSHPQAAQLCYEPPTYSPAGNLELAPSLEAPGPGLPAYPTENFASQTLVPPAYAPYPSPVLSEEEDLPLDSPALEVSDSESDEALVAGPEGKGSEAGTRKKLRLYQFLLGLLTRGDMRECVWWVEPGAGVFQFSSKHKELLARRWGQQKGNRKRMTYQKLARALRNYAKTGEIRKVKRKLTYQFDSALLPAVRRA
# Sequence of ETV5 (P41161 whole entry): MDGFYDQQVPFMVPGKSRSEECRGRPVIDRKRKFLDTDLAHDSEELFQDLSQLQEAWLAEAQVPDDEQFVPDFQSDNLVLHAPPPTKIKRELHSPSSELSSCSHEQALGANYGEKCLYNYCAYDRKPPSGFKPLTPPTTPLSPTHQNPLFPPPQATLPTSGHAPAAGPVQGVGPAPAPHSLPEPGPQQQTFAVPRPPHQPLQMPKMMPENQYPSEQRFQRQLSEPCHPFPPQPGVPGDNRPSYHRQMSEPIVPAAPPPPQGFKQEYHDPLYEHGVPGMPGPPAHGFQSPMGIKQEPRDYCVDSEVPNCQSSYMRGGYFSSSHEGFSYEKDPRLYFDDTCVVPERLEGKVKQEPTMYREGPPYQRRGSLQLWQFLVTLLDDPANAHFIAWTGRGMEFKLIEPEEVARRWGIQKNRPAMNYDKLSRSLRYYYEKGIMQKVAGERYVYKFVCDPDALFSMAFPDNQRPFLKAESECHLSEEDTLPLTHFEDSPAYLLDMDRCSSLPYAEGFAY
sequence,measurement,setting,value
TACCAT,binding signal,[1],"1.22 fold enrichment (6-mer frequency, TF over GST control)"
same,binding signal,[2],"1.09 fold enrichment (6-mer frequency, TF over GST control)"
same,binding signal,[3],"1.19 fold enrichment (6-mer frequency, TF over GST control)"
same,binding signal,[4],"1.17 fold enrichment (6-mer frequency, TF over GST control)"
same,binding signal,[5],"1.23 fold enrichment (6-mer frequency, TF over GST control)"
same,binding signal,[6],"1.11 fold enrichment (6-mer frequency, TF over GST control)"
same,binding signal,[7],"1.15 fold enrichment (6-mer frequency, TF over GST control)"
same,binding signal,[8],"1.21 fold enrichment (6-mer frequency, TF over GST control)"
same,binding signal,[9],"1.21 fold enrichment (6-mer frequency, TF over GST control)"
same,binding signal,[10],"1.14 fold enrichment (6-mer frequency, TF over GST control)"
same,binding signal,[11],"1.13 fold enrichment (6-mer frequency, TF over GST control)"
same,binding signal,[12],"1.14 fold enrichment (6-mer frequency, TF over GST control)"
same,binding signal,[13],"1.11 fold enrichment (6-mer frequency, TF over GST control)"
same,binding signal,[14],"1.22 fold enrichment (6-mer frequency, TF over GST control)"
same,binding signal,[15],"1.27 fold enrichment (6-mer frequency, TF over GST control)"
same,binding signal,[16],"1.15 fold enrichment (6-mer frequency, TF over GST control)"
same,binding signal,[17],"1.16 fold enrichment (6-mer frequency, TF over GST control)"
same,binding signal,[18],"1.23 fold enrichment (6-mer frequency, TF over GST control)"
same,binding signal,[19],"1.2 fold enrichment (6-mer frequency, TF over GST control)"
